Compound activity deposited in PubChem by several laboratories.
In the library only some 3% were active in any assay of this set; here they are far more common.
14-3-3 Bad inh: disrupts binding of bovine 14-3-3 zeta to phospho-Bad peptide; P63103; TR-FRET 14-3-3zeta/Dy647-pBad peptide displacement, 1 h; inhibition, % at 21.7 µM; actives 0.71% (n = 220,000); AID 781;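 active = inhibition above about 70%, limit read from the data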;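 also: 0% = full 14-3-3 plus peptide FRET controls and 100% = background without 14-3-3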
Target sequence (P63103 whole entry, looked up): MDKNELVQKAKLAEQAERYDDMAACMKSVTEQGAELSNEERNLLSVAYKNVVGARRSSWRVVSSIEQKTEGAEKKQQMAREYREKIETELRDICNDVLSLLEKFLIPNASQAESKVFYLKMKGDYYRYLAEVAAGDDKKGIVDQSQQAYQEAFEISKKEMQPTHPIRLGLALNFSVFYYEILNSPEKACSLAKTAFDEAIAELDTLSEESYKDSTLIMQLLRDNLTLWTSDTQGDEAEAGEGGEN
Mcl-1 Bim block: disrupts Bim peptide binding to human Mcl-1; Q07820; Bead-based flow cytometry, Bim peptide-Mcl-1 binding; inhibition, % at 10 µM; actives 0.1% (n = 190,000); AID 1009; in the data active = inhibition above about 40%;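 also: 0% = no compound tracer wells and 100% = peptide blocker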
Target sequence (Q07820 whole entry, looked up): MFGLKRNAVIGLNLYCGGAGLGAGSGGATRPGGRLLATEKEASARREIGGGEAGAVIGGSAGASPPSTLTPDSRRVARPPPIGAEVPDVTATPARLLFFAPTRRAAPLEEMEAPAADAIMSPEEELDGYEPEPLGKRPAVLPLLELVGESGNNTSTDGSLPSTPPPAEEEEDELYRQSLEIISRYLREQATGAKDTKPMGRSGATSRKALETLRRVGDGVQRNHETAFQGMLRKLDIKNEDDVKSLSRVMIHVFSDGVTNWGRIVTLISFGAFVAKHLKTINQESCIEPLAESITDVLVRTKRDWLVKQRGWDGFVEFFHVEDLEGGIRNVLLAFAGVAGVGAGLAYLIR
Mcl1 Bid PPI: Mcl-1/Bid interaction inhibition; inhibition, % at 21.7 µM; TR-FRET Mcl-1/Bid-Dy647 peptide binding, 1536-well; Q07820; actives 0.97% (n = 220,000);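 active = compounds that cut the binding signal by more than half at the single screening dose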;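 also: His-tagged Mcl-1 with europium anti-His antibody binding Bid BH3 peptide; 0% = Mcl-1 plus peptide wells and 100% = peptide-only wells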
Mcl1 Noxa PPI: disrupts binding of human Mcl-1 to Noxa peptide. Q07820. TR-FRET Mcl-1/Noxa peptide binding, 2 h. inhibition, % at 21.7 µM. actives 1.5% (n = 220,000). AID 1022;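 active = compounds that cut the protein-peptide binding signal by more than 50% relative to plate controls in a single-dose test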;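 also: His-tagged Mcl-1 with rhodamine Noxa BH3 peptide and terbium anti-His antibody; 0% = Mcl-1 plus Noxa peptide wells and 100% = peptide-only wells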
Arbovirus anti: antivirals against arbovirus infection; arbovirus infection cell-based antiviral screen; inhibition, % at 10 µM; actives 0.37% (n = 200,000); AID 1251; in the data active = inhibition above about 30%
The depositor's hits bear a star; / = not tested or not shown; [ ] = remark or other dose.

SMILES	14-3-3 Bad inh	Mcl-1 Bim block	Mcl1 Bid PPI	Mcl1 Noxa PPI	Arbovirus anti
COc1ccc(Cn2c(=O)cc(N)n(-c3ccccc3C)c2=O)cc1	97*	/	0	0	/
CC(C)Sc1ncc(S(=O)(=O)c2ccccc2)c(=O)[nH]1	-10	-2	1	22	5
Cc1nn(-c2ccccc2)c2sc(-c3n[nH]c(=S)o3)cc12	3	5	-16	67*	-15
O=C(COc1ccc(/C=N/NC(=O)c2cc3ccccc3o2)cc1Br)Nc1ccccc1	86*[fluorescence artefact?]	0	82*	2	-27
O=c1cc(CN2CCN(S(=O)(=O)c3ccccc3[N+](=O)[O-])CC2)nc2sccn12	-6	0	-40	-9	5
COc1cc(/C=N/NC(=O)C(=O)NCc2ccco2)cc(Cl)c1O	60	/	-14	62*	/
CCN1CCCc2cc(CN(CCN3CCOCC3)C(=S)Nc3ccccc3OC)ccc21	-9	-2	-61	60*	5
COc1ccc(-c2c(C#N)c(N)nc3sc(C(=O)c4ccccc4)c(N)c23)cc1	-61	0	-67	-74	-7
CCOC(=O)CSc1nnc(-c2cccc(Cl)c2)n1CC	-2	45*	-27	-9	1
Cc1ccc(C)c(NS(=O)(=O)c2c(C)ccc3nsnc23)c1	-7	1	7	4	-8
O=S(=O)(Nc1ccc(Cl)cc1)c1ccc2c(c1)CCO2	98*	/	16	3	/
C#CCSc1nnnn1-c1ccc(OCC)cc1	3	/	-15	12	/
Oc1c(Br)cc(Cl)cc1C=Nc1ccc(N2CCOCC2)cc1	16	31	-60	22	-11
Cc1ccc(C(=O)CC(=O)COc2ccc(Cl)cc2)cc1	-14	-10	-1	11	9
Cc1ccc(N(Cc2cc3cc(C)ccc3[nH]c2=O)C(=O)c2cccs2)cc1	0	-4	61*	-8	-1
CC(C)N1CCc2c(sc(NC(=O)c3ccc(S(=O)(=O)N4CCc5ccccc54)cc3)c2C(N)=O)C1	53	-1	16	72*	-17
O=C(CC1S/C(=N/N=C/c2c[nH]c3ccc(OCc4ccccc4)cc23)NC1=O)Nc1ccccc1 (centres undefined)	6	-5	58*	67*	-1
COc1ccc(CNC(=O)CSc2nnc(Cn3nnc4ccccc43)n2C)cc1	4	1	17	5	6
COC(=O)c1ccc(C2N=C(c3cccs3)CC(c3ccccc3O)N2)cc1 (centres undefined)	-2	0	-3	1	-2
COc1ccc(Cl)cc1C(=O)NNC(=O)C1COc2ccccc2O1 (centres undefined)	23	0	-32	-1	-2
Cc1cccc(/C=C/C(=O)c2ccc(NC3=NCCCS3)cc2)c1	1	-4	27	88*	-35
CCOC(=O)C1CCN(C(=O)Nc2ccc3nc(-c4ccco4)c(-c4ccco4)nc3c2)CC1	32	19	25	97*	0
Nc1cc(C(=O)c2ccccc2)ccc1[N+](=O)[O-]	7	0	7	10	-2
CCc1nc(Nc2ccc3c(c2)OCO3)c2oc3ccccc3c2n1	70*[fluorescence artefact?]	0	0	35	3
Cc1ccc(C(=O)C2CCN(CC(=O)N3CCN(c4ccc(F)cc4)CC3)CC2)cc1	-8	-5	-54	-10	-3
SMILES	14-3-3 Bad inh	Mcl-1 Bim block	Mcl1 Bid PPI	Mcl1 Noxa PPI	Arbovirus anti
O=C1c2cccc(OCc3ccc(F)cc3)c2CCN1Cc1ccccc1	7	-8	-11	-2	2
CC1=C(C(=O)Nc2ccccc2)C(c2ccc(C)cc2)N=C(Nc2nc3ccccc3o2)N1 (centres undefined)	27	0	28	20	-4
O=C(O)c1ccc(Cl)c(S(=O)(=O)Nc2ccc3[nH]c(=O)[nH]c3c2)c1	7	/	-3	56*	/
CCC(C)(C)n1nnnc1C(c1ccc(O)cc1)N1CCc2ccccc2C1 (centres undefined)	-1	-2	-11	59*	-3
CSc1c(C#N)c(N)nc2sc(C(=O)c3ccc(Cl)c(Cl)c3)c(N)c12	40	/	52*	21	/
O=C(O)c1ccccc1NS(=O)(=O)c1cccc2cccnc12	31	-3	-4	-1	8
COCCn1nnnc1C(C(C)C)N1CCCC(C)C1 (centres undefined)	5	0	-11	20	4
COc1ccc(/C(C)=N\O)cc1OC	-7	/	-20	-4	/
COc1ccc(C(=O)CN2C(=O)c3ccccc3C2=O)cc1	5	/	-4	1	/
CC1CCN(S(=O)(=O)c2cccc(C(=O)Nc3ccccn3)c2)CC1	-2	-4	79*	4	1
Cc1ccsc1/C=C/C1=Cc2c(sc(NC(=O)CSc3n[nH]c(N)n3)c2C#N)C(C)(C)C1	-1	3	-25	89*	13
O=C(COC(=O)c1cncc(Br)c1)NCc1ccc(F)cc1	-2	0	-24	7	-1
CNC(=S)N(Cc1ccc(OC)cc1)Cc1cc2ccc(C)cc2[nH]c1=O	-1	0	-36	8	3
Cc1ccc(/C=C/C(=O)N(Cc2cccs2)C2CCS(=O)(=O)C2)cc1 (centres undefined)	-5	/	-17	-3	/
O=C(COc1ccc(Cl)cc1)Nc1ccc(Cl)cn1	82*	0	-15	-1	-7
CN(C)S(=O)(=O)c1cccc(-c2nn(-c3ccccc3)cc2/C=C2\SC(=S)NC2=O)c1	-4	35	88*	108*	-28
O=C(CCNC(=O)c1ccco1)Nc1ccc(Cl)cc1	2	-3	12	22	-9
CN1C=C/C(=C\c2cc[n+](C)c3ccccc23)c2ccccc21	26	2	1	85*	-4
Cc1cc(C)n(CC2CC(=O)N(c3ccc(Cl)cc3)C2=O)n1 (centres undefined)	-5	/	-1	7	/
C=CCc1ccccc1OCC(O)CN1CCN(c2ccc(C)cc2)CC1 (centres undefined)	72*	-1	-13	19	0
Cc1scc(C(=O)NNC(=O)CCC(=O)O)c1C	-8	0	-5	11	-1
COc1cc(/C=C/C(=O)OCC(=O)Nc2cc(C)c(C)cc2[N+](=O)[O-])ccc1O	6	/	41	93*	/
N#Cc1c(NC(=O)CSc2ccccn2)oc(-c2ccccc2)c1-c1ccccc1	-2	-1	8	21	-23
CCOc1ccc(C2CC(=O)N(Nc3ccc([N+](=O)[O-])cc3[N+](=O)[O-])C2=O)cc1 (centres undefined)	1	/	0	54*	/
COc1cc(/C=C(\C#N)c2nc3ccccc3s2)cc([N+](=O)[O-])c1O	28	4	49	99*	36*
CCOC(=O)N1CCC(Nc2c(Nc3cccc(CC)c3)c(=O)c2=O)CC1	-7	-5	-16	18	36*
CC(=O)Nc1cccc(NC(=O)c2cc(-c3cccnc3)nc3ccc(Br)cc23)c1	-8	-5	16	1	10
Cc1cc(C)c2nc(-c3ccccn3)cc(C(=O)Nc3ccc(S(=O)(=O)Nc4onc(C)c4C)cc3)c2c1	15	4	-7	79*	-2
Cc1cccc(/C(N)=N/OC(=O)COc2ccc(Cl)cc2)c1	3	-1	-10	-4	36*
